# This is a sample that favours compounds with a hit; in the whole collection about 2.6% have one here.
# TPT1 inh: C. albicans TPT1 enzyme inhibition; recombinant caTPT1, FP RNA substrate dephosphorylation; inhibition, % at 5 µM; 300,000 tested, 0.81% active; AID 1962;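 active = inhibition above the mean of all tested compounds plus 3 SD, set per screening campaign, cut at about 24% in these data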;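 note: plate controls were DMSO alone for no effect and ferristatin control at 100 nM for full effect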
# CRFBP-R2 block: CRF-BP/CRF-R2 complex antagonism. AID 588475. inhibition, % at 11.8 µM. HEK293 CRF-R2/CRF-BP, CRF-induced calcium fluorescence. 350,000 tested, 0.59% active;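 active = inhibition of the ligand-induced calcium signal above about 50% at the single tested concentration, limit read from the data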
# Myeloid diff MLP: compounds promoting myeloid differentiation; 360,000 tested, 1% active; ER-HoxA9 myeloid progenitors, lysozyme-GFP differentiation, flow cytometry; calls only at 10 µM;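 active = normalized GFP-positive differentiation at or above the plate's own cutoff, the solvent-only control mean plus 3 SD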;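 note: cells exposed to compound for four days before flow analysis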
# CRFBP-R2 agonist: CRF-BP/CRF-R2 complex agonism | HEK293 CRF-R2/CRF-BP, calcium dye fluorescence (FLIPR); percent of saturating CRF peptide response | activation, % at 13.2 µM | 350,000 tested, 0.46% active | AID 588473;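 active = activation of at least 50%, plus an integration ratio under a set limit after plate pattern correction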;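 note: plate controls were neutral control wells without compound for no effect and CRF at EC100 for full effect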
# IDE cell activ: activators of human insulin-degrading enzyme in cells; activation, % at 5.96 µM; AID 493087; 340,000 tested, 0.073% active; HEK cells, FAbeta-B cleavage, fluorescence polarization; 0% vehicle, 100% cell-free pure enzyme wells;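 active = activation above the mean of all tested compounds plus 3 SD, set per screening campaign, cut at about 17% in these data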
# IDE inh: cellular human IDE inhibition | P14735 | HEK cells, FAbetaB cleavage, fluorescence polarization | AID 434962 | 320,000 tested, 0.41% active | inhibition, % at 5.59 µM;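 active = percent inhibition above the average of all tested compounds plus 3 SD, set per screening campaign, cut at about 16% in these data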;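 note: IDE supplied by intact live HEK cells; FP after avidin binding of uncleaved biotin substrate so inhibition keeps polarization high; 0% = DMSO wells and 100% = 60 µM reference IDE inhibitor Ii1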
# * marks the source's active call; other numbers are inactive results; i = inactive; ? = inconclusive; · = no result shown; + = active, no number.
SMILES,TPT1 inh,CRFBP-R2 block,Myeloid diff MLP,CRFBP-R2 agonist,IDE cell activ,IDE inh
CCOC(=O)C(C)Oc1ccc(NC(=O)C(Cl)Cl)cc1 (centres undefined),0,2,i,-1,3,1
Cc1ccc(N(C(=O)CNC(=O)c2ccco2)C(C(=O)NC2CCCCC2)c2cccnc2)c(C)c1 (centres undefined),-3,0,i,1,4,0
COc1ccccc1C(=O)N/C(=C\c1ccc(Br)cc1)C(=O)N1CCCC1,-1,-3,i,0,·,5
COc1cccc(CNC(=O)CN(c2ccc(C(C)C)cc2)S(=O)(=O)c2c(C)noc2C)c1,2,110*,i,2,6,2
CCOc1cc(-c2cn(S(=O)(=O)c3cccc4nsnc34)nc2N)cc(OCC)c1OCC,2,70*,i,-2,2,-1
Cc1cc(F)ccc1S(=O)(=O)N1CCCOC1CNC(=O)C(=O)NCc1ccncc1 (centres undefined),-1,-12,i,1,2,6
O=C1CCC(C(=O)Nc2ccccc2N2CCOCC2)=NN1,1,67*,i,-2,2,3
CC1=C(C(=O)N(C(C)C)C(C)C)CC(CC(=O)NC2CCCCC2)C(=O)N1Cc1ccccc1 (centres undefined),·,59*,i,-3,·,·
NC(=O)c1ccc(NC(=O)CSc2cn(CC(=O)N3CCOCC3)c3ccccc23)cc1,-4,0,i,-1,0,0
COCCNc1nnc(Cc2ccccc2)c(=O)[nH]1,-1,-4,+,0,3,2
Cc1ccc(N2CC(C(=O)N3CCN(c4ccccn4)CC3)CC2=O)cc1 (centres undefined),·,1,i,-1,4,·
COc1ccc(-c2cc(=O)c3cc(OC)ccc3[nH]2)cc1,3,2,+,1,1,3
CCCCc1nnc2c(N(C)S(=O)(=O)c3ccccc3)nc3ccccc3n12,4,59*,i,0,-5,2
CCOC(=O)c1cc2c(ccn2C)n1CC(=O)N(Cc1ccccc1)c1ccc(F)cc1,-8,-12,i,0,7,3
NC(=O)c1c(NC(=O)c2ccc(S(=O)(=O)N3CCOCC3)cc2)sc2c1CCCCC2,-2,-35,i,2,-6,3
CCn1c([N+](=O)[O-])nc2c1c(=O)[nH]c(=O)n2C,·,11,?,2,0,·
CC1(C)C=C2C(=NN(c3ccccc3)C(N)=C2C#N)CO1,-9,-21,+,0,-4,-7
CC(C)C(NC(=S)Nc1ccccc1)C(=O)O (centres undefined),0,1,i,0,0,0
CCOc1ccc(-n2c(SCC(=O)NCc3ccco3)nc3c([nH]c4ccccc43)c2=O)cc1,1,78*,i,0,-5,0
Cc1sc2nc(CSc3ncn[nH]3)[nH]c(=O)c2c1C,1,17,i,0,3,-1
Cc1onc(-c2c(Cl)cccc2Cl)c1C(=O)NCCN1CCOCC1,2,-26,i,5,7,-1
CCCOc1cccc(C2C(C(=O)c3ccco3)=C(O)C(=O)N2c2nnc(C)s2)c1 (centres undefined),-6,-27,·,19,-3,-2
Cc1ccc(SCc2nc3ncccn3c2Br)cc1,-1,-10,i,0,·,7
c1cnc2c(-c3ccc4nccn4c3)cccc2c1,·,·,i,·,·,·
O=C(O)CC(Cn1[nH]nnc1=S)c1ccccc1 (centres undefined),-5,-4,+,-1,-4,5
SMILES,TPT1 inh,CRFBP-R2 block,Myeloid diff MLP,CRFBP-R2 agonist,IDE cell activ,IDE inh
Cn1c(=O)c2c(SCC(=O)Nc3nccs3)nc(C3CC3)nc2n(C)c1=O,-8,6,+,-1,2,2
O=C(N[C@@H](Cc1ccccc1)C(=O)OCC(=O)N1CCOCC1)c1cccs1,-1,7,i,0,3,3
S=C1SCN(Cc2cccnc2)CN1Cc1cccnc1,-2,-107,?,101*,4,-2
Cc1cc(C)cc(NC(=O)CCC(=O)Nc2nnc(C(C)C)s2)c1,0,-1,+,-1,3,-5
O=C1/C(=N\S(=O)(=O)c2cccs2)C([n+]2ccc(CCCc3ccccc3)cc2)=C([O-])c2ccccc21,-1,-7,i,-1,·,5
CCOC(=O)c1c(NC(=O)C2COc3ccccc3O2)sc2c1CCN(Cc1ccccc1)C2 (centres undefined),3,-11,i,4,5,-2
O=C(NCc1ccc(F)cc1)C(=O)NCC1OCCN1C(=O)c1ccc(Cl)cc1 (centres undefined),5,60*,i,-5,6,-3
COc1ccc(CC(=O)NCCc2ccc(S(N)(=O)=O)cc2)cc1,-1,-21,i,-1,4,6
COc1ccc(N(CC(=O)Nc2cc(Cl)ccc2OC)S(=O)(=O)c2c(C)noc2C)cc1,-1,-15,+,0,1,-4
Cc1ccc(/C(=N/Nc2ncnc3ccccc23)C(=O)O)cc1,-2,1,i,1,1,5
O=C1COc2ccc(S(=O)(=O)NCc3ccc(Cl)cc3)cc2N1,0,2,i,1,6,5
N=c1n(CCN2CCCCC2)c2ccccc2n1CC(=O)c1cccc([N+](=O)[O-])c1,1,-1,+,0,3,2
CC1CN(C(C)C(=O)NNC(=O)c2ccc(F)cc2)CC(C)O1 (centres undefined),·,4,+,4,0,5
CN1CCCN(S(=O)(=O)c2cccc(C(F)(F)F)c2)c2nc3ccccc3nc21,·,-12,+,-2,3,-2
COc1ccccc1N1C(C)=CC(=C(C#N)c2nc3ccccc3s2)C=C1C,18,-90,+,109*,4,-1
CCOc1ccccc1N(CC(=O)NCc1ccco1)C(=O)CCC(=O)Nc1nccs1,1,9,i,1,3,-7
NS(=O)(=O)c1ccc(-c2ccc(C=O)o2)cc1,2,9,i,-1,·,-2
CCCN1Cc2cccc(C(=O)NCc3cccs3)c2C1=O,-1,58*,i,1,0,9
Nc1ccccc1Nc1ccccc1,8,5,+,9,7,0
O=C1CN(C(=O)c2cc([N+](=O)[O-])ccc2Cl)C(c2ccc(F)cc2)c2cc(F)ccc2N1 (centres undefined),-1,-35,i,-1,0,1
O=C(CN1C(=O)NC2(CCCC2)C1=O)N1CCN(S(=O)(=O)c2cc(Cl)ccc2Cl)CC1,·,-1,i,1,3,0

# Assay outcomes deposited in PubChem by several laboratories.
